Measurements published in the supplement of paper PMC7411054.
Structures can show the parent of a compound that is named as a salt.

tested on: HepG2-GM130-SQSTM1; assay: phenotypically active (imaging signature differs from DMSO and reproducible) at any of 0.3-9 uM (binary (1 = active, 0 = inactive)); higher = active; settings: treatment time: 24 h
Summary of the method: (§1)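 Each of fifteen gene-edited A549, HepG2 and WPMY1 reporter lines, marked with BFP for segmentation and GFP and RFP/FusionRed, was treated in four wells at 0.3, 1, 3 or 9 µM for 24 h prior to live imaging. Normalisation of per-well live-cell features used solvent control wells. Deviation needed ≥3 of 4 wells beyond the 95th percentile of control Euclidean distances, and reproducibility needed a median replicate Pearson correlation above the 95th percentile of non-replicates. Both were required for phenotypic activity.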

**Q.** For `Nc1nc2ccc(OC(F)(F)F)cc2s1` [riluzole], which phenotypically active is on record?
**A.** 0 (inactive)

**Q.** Which phenotypically active does the source give for `NCCNS(=O)(=O)c1cccc2cnccc12` [H-9 dihydrochloride] here?
**A.** 0 (inactive)

**Q.** Which phenotypically active does the source give for `N#Cc1c(NC(=O)c2cccc3ccccc23)sc2c1CCCC2` here?
**A.** 1 (active)

**Q.** For `COc1ccc2c(Oc3ccc(NC(=O)c4c(C)n(CC(C)(C)O)n(-c5ccccc5)c4=O)nc3)ccnc2c1`, which phenotypically active is on record?
**A.** 1 (active)

**Q.** How did the phenotypically active turn out when `C[C@@H](c1ncncc1F)[C@](O)(Cn1cncn1)c1ccc(F)cc1F` [voriconazole] was run?
**A.** 0 (inactive)

**Q.** How did the phenotypically active turn out when `CN1C/C(=C/c2ccc(B(O)O)cc2)C(=O)/C(=C/c2ccc(B(O)O)cc2)C1` was run?
**A.** 1 (active)

**Q.** Which phenotypically active does the source give for `Nc1ccn([C@@H]2O[C@H](CO)[C@@H](O)C2(F)F)c(=O)n1` [gemcitabine] here?
**A.** 1 (active)

**Q.** With `Oc1ccc(Nc2nc(-c3ccc(Cl)cc3)cs2)cc1` as the compound, how does the phenotypically active read?
**A.** 1 (active)

**Q.** Which phenotypically active does the source give for `C/C(=C/C(=O)Nc1ccccc1C(=O)O)c1ccc2ccccc2c1` here?
**A.** 0 (inactive)

**Q.** For `NCCC(O)(P(=O)(O)O)P(=O)(O)O` [pamidronate], which phenotypically active is on record?
**A.** 0 (inactive)

**Q.** For `CCN1CCN(c2ccc(Nc3cc(N(C)C(=O)Nc4c(Cl)c(OC)cc(OC)c4Cl)ncn3)cc2)CC1`, which phenotypically active is on record?
**A.** 0 (inactive)

**Q.** `Cc1nc(NC(=O)N2CCC[C@H]2C(N)=O)sc1-c1ccnc(C(C)(C)C(F)(F)F)c1` [alpelisib] was tested. Which phenotypically active did it give?
**A.** 1 (active)

**Q.** With `CCN(CC)CCCC(C)Nc1ccnc2cc(Cl)ccc12` (stereo not given) [chloroquine] as the compound, how does the phenotypically active read?
**A.** 1 (active)

**Q.** For `C[C@H]1O[C@H](O[C@H]2[C@H](O)[C@@H](O)[C@@H](O[C@H]3[C@H](O)[C@@H](O)[C@H](O)O[C@@H]3CO)O[C@@H]2CO)[C@H](O)[C@@H](O)[C@@H]1N[C@H]1C=C(CO)[C@@H](O)[C@H](O)[C@H]1O` [Acarbose], which phenotypically active is on record?
**A.** 0 (inactive)

**Q.** How did the phenotypically active turn out when `C/C(=C/c1ccc(C(=O)O)cc1)c1ccc2c(c1)C(C)(C)CCC2(C)C` was run?
**A.** 0 (inactive)

**Q.** How did the phenotypically active turn out when `Cc1ccc(S(=O)(=O)/C=C/C#N)cc1` was run?
**A.** 0 (inactive)

**Q.** How did the phenotypically active turn out when `O=c1cc(-c2cccc3c2Sc2ccccc2S3)oc(N2CCOCC2)c1` was run?
**A.** 1 (active)

**Q.** How did the phenotypically active turn out when `CCCc1nc2c(C)cc(-c3nc4ccccc4n3C)cc2n1Cc1ccc(-c2ccccc2C(=O)O)cc1` [telmisartan] was run?
**A.** 0 (inactive)

**Q.** For `CC(C)CCN1c2nc(Nc3cc(F)c(O)c(F)c3)ncc2N(C)C(=O)C1C` (stereo not given), which phenotypically active is on record?
**A.** 1 (active)

**Q.** `COc1cc2nccc(Oc3ccc(NC(=O)NC4CC4)c(Cl)c3)c2cc1C(N)=O` [lenvatinib] was tested. Which phenotypically active did it give?
**A.** 0 (inactive)

**Q.** With `Nc1cc(C(F)(F)F)c(-c2cc(N3CCOCC3)nc(N3CCOCC3)n2)cn1` [buparlisib] as the compound, how does the phenotypically active read?
**A.** 1 (active)

**Q.** Which phenotypically active does the source give for `Nc1ccn([C@@H]2O[C@H](CO)[C@@H](O)[C@H]2O)c(=O)n1` [Cytidine] here?
**A.** 0 (inactive)

**Q.** How did the phenotypically active turn out when `OC(CCN1CCCCC1)(c1ccccc1)C1CCCCC1` (stereo not given) [trihexyphenidyl] was run?
**A.** 0 (inactive)

**Q.** `COc1cc([C@@H]2c3cc4c(cc3[C@@H](O[C@@H]3O[C@@H]5CO[C@@H](C)O[C@H]5[C@H](O)[C@H]3O)[C@H]3COC(=O)[C@H]23)OCO4)cc(OC)c1O` [etoposide] was tested. Which phenotypically active did it give?
**A.** 1 (active)

**Q.** With `CCN1CCN(c2cc(-c3ccc(F)cc3)c3c(n2)CCCCCC3)CC1` [blonanserin] as the compound, how does the phenotypically active read?
**A.** 1 (active)

**Q.** How did the phenotypically active turn out when `COc1cc2c(NC3CCN(C(C)C)CC3)nc(C3CCCCC3)nc2cc1OCCCN1CCCC1` was run?
**A.** 1 (active)

**Q.** `COc1cc2ncn(-c3cc(OCc4ccccc4C(F)(F)F)c(C(N)=O)s3)c2cc1OC` was tested. Which phenotypically active did it give?
**A.** 1 (active)

**Q.** With `CCCCC1C(=O)N(c2ccccc2)N(c2ccc(O)cc2)C1=O` (stereo not given) [oxyphenbutazone] as the compound, how does the phenotypically active read?
**A.** 0 (inactive)

**Q.** With `Cc1ccccc1N1C(=O)c2cc(S(N)(=O)=O)c(Cl)cc2NC1C` (stereo not given) [metolazone] as the compound, how does the phenotypically active read?
**A.** 0 (inactive)

**Q.** Which phenotypically active does the source give for `Cc1nc(NC(=O)N2CCC[C@H]2C(N)=O)sc1-c1csc(C(C)(C)C)n1` here?
**A.** 1 (active)

tested on: HepG2-TP53BP1-CLTA; assay: as above; settings: treatment time: 24 h
Summary of the method: as §1

**Q.** Which phenotypically active does the source give for `OCc1ccccc1O[C@@H]1O[C@H](CO)[C@@H](O)[C@H](O)[C@H]1O` [Salicin] here?
**A.** 0 (inactive)

**Q.** With `O=C(c1ccc(C(=O)N2CCC(N3CCCC3)CC2)c(Nc2ccccc2)c1)N1CCC(N2CCCC2)CC1` as the compound, how does the phenotypically active read?
**A.** 0 (inactive)

**Q.** With `O=c1[nH]cc(F)c(=O)[nH]1` [5-Fluorouracil] as the compound, how does the phenotypically active read?
**A.** 1 (active)

**Q.** How did the phenotypically active turn out when `CC[C@H](C)[C@H](NC(=O)OCc1ccccc1)C(=O)N[C@@H](CCC(=O)OC(C)(C)C)C(=O)N[C@@H](C)C(=O)N[C@H](C=O)CC(C)C` was run?
**A.** 1 (active)

**Q.** Which phenotypically active does the source give for `CN1CCN(C2=Nc3cc(Cl)ccc3Nc3ccccc32)CC1` [clozapine] here?
**A.** 0 (inactive)

**Q.** How did the phenotypically active turn out when `Cc1cc(C(C)(C)C)c(O)c(C)c1CC1=NCCN1` [oxymetazoline] was run?
**A.** 0 (inactive)

**Q.** How did the phenotypically active turn out when `CC1(C)NC(=O)N(c2ccc([N+](=O)[O-])c(C(F)(F)F)c2)C1=O` [nilutamide] was run?
**A.** 0 (inactive)

**Q.** How did the phenotypically active turn out when `CCN1CCN(C(c2cccnc2)c2cc(Cl)c3cccnc3c2O)CC1` (stereo not given) was run?
**A.** 1 (active)

**Q.** How did the phenotypically active turn out when `CCOc1cc(N2CCC(O)CC2)ccc1Nc1ncc2c(n1)N(C)c1ccccc1C(=O)N2C` was run?
**A.** 1 (active)

**Q.** How did the phenotypically active turn out when `Cc1c2oc3c(C)ccc(C(=O)NC4C(=O)NC(C(C)C)C(=O)N5CCCC5C(=O)N(C)CC(=O)N(C)C(C(C)C)C(=O)OC4C)c3nc-2c(C(=O)NC2C(=O)NC(C(C)C)C(=O)N3CCCC3C(=O)N(C)CC(=O)N(C)C(C(C)C)C(=O)OC2C)c(N)c1=O` (stereo not given) [Actinomycin D] was run?
**A.** 1 (active)

**Q.** How did the phenotypically active turn out when `Nc1nc2ccc(OC(F)(F)F)cc2s1` [riluzole] was run?
**A.** 0 (inactive)

**Q.** For `NCCNS(=O)(=O)c1cccc2cnccc12` [H-9 dihydrochloride], which phenotypically active is on record?
**A.** 0 (inactive)

**Q.** With `N#Cc1c(NC(=O)c2cccc3ccccc23)sc2c1CCCC2` as the compound, how does the phenotypically active read?
**A.** 1 (active)

**Q.** How did the phenotypically active turn out when `COc1ccc2c(Oc3ccc(NC(=O)c4c(C)n(CC(C)(C)O)n(-c5ccccc5)c4=O)nc3)ccnc2c1` was run?
**A.** 1 (active)

**Q.** Which phenotypically active does the source give for `C[C@@H](c1ncncc1F)[C@](O)(Cn1cncn1)c1ccc(F)cc1F` [voriconazole] here?
**A.** 0 (inactive)

**Q.** Which phenotypically active does the source give for `CN1C/C(=C/c2ccc(B(O)O)cc2)C(=O)/C(=C/c2ccc(B(O)O)cc2)C1` here?
**A.** 1 (active)

**Q.** With `Nc1ccn([C@@H]2O[C@H](CO)[C@@H](O)C2(F)F)c(=O)n1` [gemcitabine] as the compound, how does the phenotypically active read?
**A.** 1 (active)

**Q.** `Oc1ccc(Nc2nc(-c3ccc(Cl)cc3)cs2)cc1` was tested. Which phenotypically active did it give?
**A.** 0 (inactive)

**Q.** With `C/C(=C/C(=O)Nc1ccccc1C(=O)O)c1ccc2ccccc2c1` as the compound, how does the phenotypically active read?
**A.** 0 (inactive)

**Q.** With `NCCC(O)(P(=O)(O)O)P(=O)(O)O` [pamidronate] as the compound, how does the phenotypically active read?
**A.** 0 (inactive)

**Q.** `CCN1CCN(c2ccc(Nc3cc(N(C)C(=O)Nc4c(Cl)c(OC)cc(OC)c4Cl)ncn3)cc2)CC1` was tested. Which phenotypically active did it give?
**A.** 0 (inactive)

**Q.** Which phenotypically active does the source give for `Cc1nc(NC(=O)N2CCC[C@H]2C(N)=O)sc1-c1ccnc(C(C)(C)C(F)(F)F)c1` [alpelisib] here?
**A.** 1 (active)

**Q.** How did the phenotypically active turn out when `CCN(CC)CCCC(C)Nc1ccnc2cc(Cl)ccc12` (stereo not given) [chloroquine] was run?
**A.** 1 (active)

**Q.** Which phenotypically active does the source give for `C[C@H]1O[C@H](O[C@H]2[C@H](O)[C@@H](O)[C@@H](O[C@H]3[C@H](O)[C@@H](O)[C@H](O)O[C@@H]3CO)O[C@@H]2CO)[C@H](O)[C@@H](O)[C@@H]1N[C@H]1C=C(CO)[C@@H](O)[C@H](O)[C@H]1O` [Acarbose] here?
**A.** 0 (inactive)

**Q.** For `C/C(=C/c1ccc(C(=O)O)cc1)c1ccc2c(c1)C(C)(C)CCC2(C)C`, which phenotypically active is on record?
**A.** 0 (inactive)

**Q.** With `Cc1ccc(S(=O)(=O)/C=C/C#N)cc1` as the compound, how does the phenotypically active read?
**A.** 0 (inactive)

**Q.** With `O=c1cc(-c2cccc3c2Sc2ccccc2S3)oc(N2CCOCC2)c1` as the compound, how does the phenotypically active read?
**A.** 1 (active)

**Q.** `CCCc1nc2c(C)cc(-c3nc4ccccc4n3C)cc2n1Cc1ccc(-c2ccccc2C(=O)O)cc1` [telmisartan] was tested. Which phenotypically active did it give?
**A.** 0 (inactive)

**Q.** How did the phenotypically active turn out when `CC(C)CCN1c2nc(Nc3cc(F)c(O)c(F)c3)ncc2N(C)C(=O)C1C` (stereo not given) was run?
**A.** 1 (active)

**Q.** `COc1cc2nccc(Oc3ccc(NC(=O)NC4CC4)c(Cl)c3)c2cc1C(N)=O` [lenvatinib] was tested. Which phenotypically active did it give?
**A.** 0 (inactive)

**Q.** For `Nc1cc(C(F)(F)F)c(-c2cc(N3CCOCC3)nc(N3CCOCC3)n2)cn1` [buparlisib], which phenotypically active is on record?
**A.** 1 (active)

**Q.** For `Nc1ccn([C@@H]2O[C@H](CO)[C@@H](O)[C@H]2O)c(=O)n1` [Cytidine], which phenotypically active is on record?
**A.** 0 (inactive)

**Q.** With `OC(CCN1CCCCC1)(c1ccccc1)C1CCCCC1` (stereo not given) [trihexyphenidyl] as the compound, how does the phenotypically active read?
**A.** 0 (inactive)

**Q.** With `COc1cc([C@@H]2c3cc4c(cc3[C@@H](O[C@@H]3O[C@@H]5CO[C@@H](C)O[C@H]5[C@H](O)[C@H]3O)[C@H]3COC(=O)[C@H]23)OCO4)cc(OC)c1O` [etoposide] as the compound, how does the phenotypically active read?
**A.** 1 (active)

**Q.** How did the phenotypically active turn out when `CCN1CCN(c2cc(-c3ccc(F)cc3)c3c(n2)CCCCCC3)CC1` [blonanserin] was run?
**A.** 1 (active)

**Q.** With `COc1cc2c(NC3CCN(C(C)C)CC3)nc(C3CCCCC3)nc2cc1OCCCN1CCCC1` as the compound, how does the phenotypically active read?
**A.** 1 (active)

**Q.** For `COc1cc2ncn(-c3cc(OCc4ccccc4C(F)(F)F)c(C(N)=O)s3)c2cc1OC`, which phenotypically active is on record?
**A.** 1 (active)

**Q.** Which phenotypically active does the source give for `CCCCC1C(=O)N(c2ccccc2)N(c2ccc(O)cc2)C1=O` (stereo not given) [oxyphenbutazone] here?
**A.** 0 (inactive)

**Q.** For `Cc1ccccc1N1C(=O)c2cc(S(N)(=O)=O)c(Cl)cc2NC1C` (stereo not given) [metolazone], which phenotypically active is on record?
**A.** 0 (inactive)

**Q.** Which phenotypically active does the source give for `Cc1nc(NC(=O)N2CCC[C@H]2C(N)=O)sc1-c1csc(C(C)(C)C)n1` here?
**A.** 1 (active)
